Assay results as given in PMC4336329 (PLoS ONE, 2015).
Among all 310,000 compounds or so, about 14,000 (4.5%) showed an effect of 50% or more. The effect is printed as a negative number. This excerpt belongs to a sample that is enriched for strong results.

These compounds were tested against human ether-à-go-go-related gene (hERG) potassium channel (human, UniProt Q12809) (assay: primary screen, population patch clamp on CHO cells stably expressing hERG; higher = less effect of the substance).
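Note: peak tail current of the secondary pulse compared with the same well before compound.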

Chain of human ether-à-go-go-related gene (hERG) potassium channel (Q12809 whole entry, looked up): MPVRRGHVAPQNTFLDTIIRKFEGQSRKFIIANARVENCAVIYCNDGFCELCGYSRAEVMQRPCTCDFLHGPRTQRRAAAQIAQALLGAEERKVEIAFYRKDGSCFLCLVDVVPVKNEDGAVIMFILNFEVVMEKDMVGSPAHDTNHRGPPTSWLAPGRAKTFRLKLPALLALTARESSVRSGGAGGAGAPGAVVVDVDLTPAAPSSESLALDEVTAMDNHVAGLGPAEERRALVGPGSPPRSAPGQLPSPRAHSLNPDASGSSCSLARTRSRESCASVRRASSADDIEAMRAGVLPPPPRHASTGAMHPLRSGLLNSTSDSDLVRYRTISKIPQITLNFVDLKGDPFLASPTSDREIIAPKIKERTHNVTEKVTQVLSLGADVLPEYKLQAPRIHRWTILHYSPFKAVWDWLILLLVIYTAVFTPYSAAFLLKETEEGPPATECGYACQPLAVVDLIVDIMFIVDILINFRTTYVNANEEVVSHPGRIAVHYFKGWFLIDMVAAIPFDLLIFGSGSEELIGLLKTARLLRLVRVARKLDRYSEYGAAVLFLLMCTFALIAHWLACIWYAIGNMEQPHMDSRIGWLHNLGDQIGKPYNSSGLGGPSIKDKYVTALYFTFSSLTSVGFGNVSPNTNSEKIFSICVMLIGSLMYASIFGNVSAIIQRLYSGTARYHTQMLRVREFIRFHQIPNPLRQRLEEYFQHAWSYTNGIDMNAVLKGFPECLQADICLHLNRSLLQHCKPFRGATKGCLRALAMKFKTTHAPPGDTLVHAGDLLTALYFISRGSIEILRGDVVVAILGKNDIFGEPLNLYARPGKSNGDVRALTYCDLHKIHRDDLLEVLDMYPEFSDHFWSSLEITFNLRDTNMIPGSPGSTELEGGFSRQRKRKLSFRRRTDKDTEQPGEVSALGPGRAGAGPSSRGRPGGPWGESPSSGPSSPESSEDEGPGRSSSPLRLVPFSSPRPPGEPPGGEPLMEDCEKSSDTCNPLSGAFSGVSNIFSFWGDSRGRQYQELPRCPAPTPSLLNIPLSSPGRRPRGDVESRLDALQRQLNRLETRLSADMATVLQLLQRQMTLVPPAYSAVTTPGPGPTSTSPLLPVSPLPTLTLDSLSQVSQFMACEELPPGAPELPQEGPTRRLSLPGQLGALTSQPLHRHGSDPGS

Structure (SMILES)	hERG current change (%, negative = inhibition) at 10uM [%]
COc1cc(/C=C/C(=O)c2ccc(Cl)s2)cc(OC)c1O	-74.4
Nc1nc2c(c(=O)[nH]1)CN(Cc1ccccc1)CC2	7.8
Cc1cc(=O)[nH]c2c1c(C)nn2C1CCCCC1	-3.84
Cc1nc2c(-c3ccc(F)cc3)c(C)nn2c(C)c1CCC(=O)NCCN1CCOCC1	-24.3
CCC(=O)N1CCCC(C(=O)c2ccc(-c3ccccc3)cc2)C1 (stereo not drawn)	-19
Cc1c(NC(NC(=O)CF)C(Cl)(Cl)Cl)c(=O)n(-c2ccccc2)n1C (stereo not drawn)	4.94
CC1CCCN(C(=O)c2ccc(OC3CCN(CCc4ccccc4)CC3)cc2)C1 (stereo not drawn)	-58.1
CC(C)c1nc(CN(C)C(=O)N[C@H](C(=O)N[C@@H](Cc2ccccc2)C[C@H](O)[C@H](Cc2ccccc2)NC(=O)OCc2cncs2)C(C)C)cs1	-24.5
COc1ccc2c(c1)[C@@H]1[C@H](CO2)[C@H](c2ccccc2)[C@]2(C)C(=O)NCC(=O)N12	4.48
CCc1ccc(NC(=O)N(Cc2cccnc2)Cc2ccco2)cc1	-53.1
CCN(CC(=O)NCC(=O)Nc1cccc(C)c1C)Cc1ccccc1	5.6
Cc1coc2c(C)c3oc(=O)c(CCC(=O)N4C[C@H]5C[C@@H](C4)c4cccc(=O)n4C5)c(C)c3cc12	-50.6
Cc1ccc(OCCNC(=O)c2ccccc2O)cc1	8.04
CCN1CCN(c2cc(C)c3cc(NC(=O)c4cccc(OC)c4)ccc3n2)CC1	-50.9
CCCOc1ccc(C(=O)NNC(=S)NC(=O)c2cccs2)cc1	16.7
CCCS(=O)(=O)N1CCC(C(=O)NCCN2CCCC2)CC1	-7.65
C[N+]1(C)C2CCC1CC(OC(=O)c1ccco1)C2.[Br-] (stereo not drawn)	7.81
O=C(/C=C(/c1ccc(Cl)cc1)n1cncn1)c1ccccc1	-27.5
Cc1ccc(CN2CCNC(=O)C2CC(=O)N(Cc2c(C)nn(C)c2C)C2CC2)o1 (stereo not drawn)	23.9
CCN(Cc1ccccc1)C1CCN(Cc2ccccc2)CC1	-14.9
Cc1ccc(SC[C@H](Cc2ccccc2)N2CC[C@@H](C)CCC2=O)cc1	-28.7
Nc1ccc(C(=O)Oc2ccc([N+](=O)[O-])cc2)cc1	10.9
CCc1nnc(NC(=O)Cc2ccc(Br)cc2)s1	12.4
COc1ccc(/C=C/CN2CCC(n3nccc3NC(=O)C3CCCC3)CC2)cc1	-88.6
COc1ccc(CNC(=O)CN(Cc2ccccc2)C(=O)CCC(=O)Nc2ccccn2)cc1	-55.9
Cc1cnc(NC2=NCCC2)s1	5.05

Structure (SMILES)	hERG current change (%, negative = inhibition) at 10uM [%]
CCOC(=O)C1=C(O)/C(=C/c2ccc(OCC(=O)Nc3ccc(C)cc3)cc2)N=C1C	10.6
CCCCN(CCCC)c1ccc(C(=O)c2ccccc2C(=O)O)c(O)c1	-75.2
O=C(c1cc(-c2ccncc2)nc2ccccc12)N1CCN(c2ccccn2)CC1	-63.5
O=C(CSc1nnc(-c2ccco2)n1Cc1ccccc1)c1ccc(F)cc1	-45.7
CC(CNC(=O)c1ccc(N)cc1)NC(=O)c1ccc(N)cc1 (stereo not drawn)	9.03
COc1ccc(Cn2c(O)c(C=NCCN3CCOCC3)c(=O)[nH]c2=O)cc1	-14.4
CC(C(N)=O)N1CC(c2ccccc2)CC1=O (stereo not drawn)	-4.86
CCCCOC(=O)Nc1ccc(S(=O)(=O)Nc2ccc([N+](=O)[O-])cc2)cc1	9.83
C[C@@H]1C(=O)O[C@H]2[C@H](O)[C@@]34[C@H]5C[C@@H](C(C)(C)C)[C@]36[C@@H](OC(=O)[C@@H]6O)O[C@@]4(C(=O)O5)[C@@]12O	21.2
Cn1c(=O)c2c(nc(NCCCO)n2C/C=C/c2ccccc2)n(C)c1=O	-21
CCC(=O)c1ccccc1OCCCCn1cncn1.O=C(O)C(=O)O	4.82
Cc1ccc(-n2nnnc2SCC(=O)Nc2ccc(N3CCN(C)CC3)cc2)c(C)c1	-21
O=C(NCCc1nc2ccccc2[nH]1)/C(=C/c1ccco1)NC(=O)c1ccccc1Br	-64.9
Cc1ccc(CSc2ccc(S(=O)(=O)N3CCCC3)cn2)cc1	-4.27
Cc1ccc(C(=O)NCCN2CCOCC2)cc1S(=O)(=O)N1CCCCC1	-20.7
c1ccc(Cn2nc(-c3ccccc3)nc2-c2ccccc2)cc1	-2.5
Cn1c(SCC(=O)Nc2ccc(Cl)cn2)nnc1C1CC1	-3.25
CCNS(=O)(=O)c1ccc(CCC(=O)NCc2ccccn2)cc1	13.5
C=CCSc1nc2ccccc2[nH]1	25
CCCCN(Cc1ccccc1)C1CCN(CCc2ccccc2)CC1	-72.2
CC(=O)NCc1ccc(C(=O)CCl)s1	-7.15
COc1cccc(CN2CCN(C(=O)c3cc(-c4cccnc4)nc4ccc(C)cc34)CC2)c1	-12.7
COc1cccc2c(=O)c(C(=O)O)c[nH]c12	-0.514
CC(C)C1Nc2ccc(S(N)(=O)=O)cc2C2C=CCC21 (stereo not drawn)	5.89
COC(=O)c1cn(NC(=O)Cn2nc([N+](=O)[O-])c(Cl)c2C)c(=O)c2ccccc12	18.6
CC1CCCCN1C(=O)CSc1nc2ccccc2[nH]1 (stereo not drawn)	25.8

Structure (SMILES)	hERG current change (%, negative = inhibition) at 10uM [%]
COC(=O)C1C(O)=C(C=Nc2ccc3ccccc3c2)C(=O)CC1(C)C (stereo not drawn)	-8.23
Cc1cc(C(=O)CN2C(=O)CN(C)C2=O)c(C)n1-c1cccc(S(=O)(=O)N2CCOCC2)c1	-49.8
COc1ccc(C(C)NC(=S)NCc2ccc(F)cc2)cc1 (stereo not drawn)	0.1
COC(=O)c1cc(N=CC2=C(O)CC(C)(C)CC2=O)cc(C(=O)OC)c1	-16.3
CCN1CCN(CC(O)COC(c2ccccc2)c2ccccc2C)CC1.O=C(O)C(=O)O (stereo not drawn)	-10.6
COc1cccc(CN(C)CC(=O)NCc2ccc(F)cc2)c1OC	6.98
CN(C)CCCN(C(=O)c1ccc(C(=O)c2ccccc2)cc1)c1nc2cc3c(cc2s1)OCCO3.Cl	-50
Cc1nn(-c2ccccc2)c(C)c1C(=O)NCc1ccc(S(N)(=O)=O)cc1	20.1
CCCC(C)NC(=O)c1nc(-c2ccccc2)n(-c2ccccc2)n1 (stereo not drawn)	-55.7
O=c1c2cnn(-c3ccccc3)c2ncn1Cc1ccco1	-7.57
CCCOc1ccc(N2C(=O)CC(N(CCc3ccc(OC)cc3)C(=O)c3cccc(F)c3)C2=O)cc1 (stereo not drawn)	-8.44
CC(=O)c1c(C(C)=O)c(C)n(NC(=O)c2ccncc2)c1C	8.37
COc1ccc(CCNC(=O)Cn2c(=O)n(CC3CCCO3)c(=O)c3ccccc32)cc1OC (stereo not drawn)	-0.738
Cc1ccn2c(=O)nc(SCC(=O)N3CCN(c4ccccc4)CC3)nc2c1	-28.6
CCOC(=O)c1sc(NC(=O)c2cc(S(=O)(=O)N3CCOCC3)ccc2C)nc1C	-60.9
O=C1CC(C(=O)NC2CCCCC2)C2(CCCCC2)O1 (stereo not drawn)	-1.23
CCOc1ccccc1N1C(=O)NC(=O)/C(=C/c2ccc3c4c(cccc24)CC3)C1=O	2.74
Cc1ccc(CS(=O)(=O)c2ccc(C(=O)N3CCN(c4ccccn4)CC3)cc2[N+](=O)[O-])cc1	-43.9
COCCCNC(=O)C1CCN(c2ccc(N3CCOCC3)nn2)CC1	10.1
Nc1ccc(Cl)c[n+]1Cc1cccc2cccnc12.[Br-]	-46.1
O=[N+]([O-])c1ccc(CN2CCN(c3ccccc3)CC2)o1	9.7
Cc1ccc(C2Nc3ccccc3NC3=C2C(=O)CC(C)(C)C3)c(O)c1 (stereo not drawn)	3.15
Cc1cc(OC(C)C)c2c(-c3ccccc3)cc(=O)oc2c1	16.2
OCCC1CN(Cc2ccc3nsnc3c2)CCN1CCc1ccccc1 (stereo not drawn)	-82.2
Cc1nn(C(C)C(=O)NCCN2CCCC2)c(=O)c2c1sc1ccccc12 (stereo not drawn)	1.56
Cc1ccc(/C=N/n2c(C)nc3ccccc3c2=O)o1	10.9
